HT1080NT lethal: kills 2HG-producing HT-1080-NT fibrosarcoma cells. HT-1080-NT fibrosarcoma viability, CellTiter-Glo ATP luminescence, 48 h. Potency, µM (top dose mostly 46.1 µM), without a hit: at the highest dose activity, negative = less viability, most hits filed as cytotoxic. hit rate 1.6% among 360,000. AID 686970;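 note: NT is the 2HG producing partner of a matched IDH1 knockdown line; 0% = DMSO-treated cells and -100% = media-only wells without cells; nearly all actives have a fitted effect of over 55% in size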
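Compounds were tested in concentration-response format on HT-1080-NT cells for 48 hours at 37 degrees C. Cell viability came from CellTiter-Glo luminescence; curves were classified by r2, response magnitude and activity.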
HepG2 tox: HepG2 cytotoxicity, counter-screen for TGF-b inhibitors | HepG2 CAGA-GFP viability, ATP luminescence, 18 h | AID 588856 | Potency, µM (highest dose often 46.1 µM), without a hit: top-dose activity change, negative = cytotoxicity, hits mostly cytotoxic | hit rate 0.76% among 410,000
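CellTiter-Glo luminescence gave cytotoxicity after 18 hours at 37 degrees C. The cells were HepG2 CAGA-GFP in 1% FBS DMEM, stimulated with 500 pg/mL TGF-beta after compound addition. %Activity was normalised to no-cell wells (complete cell-killing) and DMSO (no toxicity), and curves were fitted and classified.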
S2 tox: viability counter-screen for ATXN expression inhibitors; S2 cells (HEK-293 line with an ATXN2-luciferase reporter) viability, CellTiter-Fluor protease fluorescence, 24 h; hit rate 0.49% among 400,000; Potency, µM (series often up to 56.7 µM), most hits filed as cytotoxic; note: nearly all actives have a fitted effect of over 40% in size
ATXN2 expr inh: reduces ATXN2 reporter expression in HEK-293 cells; HEK-293 ATXN2-luciferase reporter, luminescence, 24 h; Potency, µM (titrated, usually from 57 µM), for inactives: top-dose activity change, negative = inhibition, usual class: inhibitors; hit rate 0.72% among 360,000; AID 1745845; note: % is set by controls: 0 for no effect and ±100 for the full control effect; nearly all actives have a fitted effect of over 55% in size
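qHTS (up to 57 uM final) was run with 24 h compound exposure of reporter cells at 37 °C. Each well was multiplexed: SteadyGlo luminescence measured ATXN2-luciferase expression after a fluorogenic Gly-Phe-AFC viability readout (25 uM final).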
HT1080 IDH1KD tx: HT-1080 IDH1 knockdown cell toxicity (counter line); HT-1080 IDH1 knockdown viability, ATP luminescence, 48 h; Potency, µM (doses to about 46.1 µM), for inactives: at the highest dose activity, negative = toxicity, actives largely listed as cytotoxic; hit rate 2% among 360,000; AID 686971;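 note: 0% = DMSO wells and -100% = cell-free medium wells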
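IDH1KD HT-1080 cells, 750/well, RPMI + 5% FBS; compound pinned after 2 h settling; 48 h, 37 °C; CellTiter-Glo luminescence; % activity normalised to DMSO and no-cell wells; curves fitted, classed by r2 and efficacy.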
TGFb inhibitor: inhibitors of TGF-b signaling. Potency, µM (highest dose often 46.1 µM), without a hit: at the highest dose activity, negative = inhibition, most hits filed as inhibitors. hit rate 1.2% among 410,000. AID 588855. HepG2 CAGA-GFP TGF-b/SMAD3 reporter, GFP fluorescence, 18 h; TGF-beta stimulated, 500 pg/mL final; note: % is set by controls: 0 for no effect and ±100 for the full control effect; nearly all actives have a fitted effect of over 65% in size
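Cell-based qHTS in HEPG2 carrying a CAGA-GFP Smad reporter; compounds added before 500 pg/mL final TGF-beta, 18 h incubation at 37 degrees C, GFP fluorescence quantified per cell by imaging cytometry.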
Numbers without * were called inactive; i = inactive; ? = inconclusive; nt = no result shown; [ ] = remark or other dose. Most compounds without a hit are left out; they make up all but 3.8% or so of the library. Calls come from the whole dose curve; as a rule, active = well fitted curve in the direction sought with a large enough effect; inconclusive = small, poorly fitted or top-dose-only effect, or another doubt; inactive = no such curve, though single readings can be large; an effect the other way counts as inactive or inconclusive. Potency is the fitted concentration of half-maximal effect.

SMILES | HT1080NT lethal | HepG2 tox | S2 tox | ATXN2 expr inh | HT1080 IDH1KD tx | TGFb inhibitor
CCN(Cc1ccccc1)Cc1c(O)ccc2oc(C)c(C(=O)Nc3ccccc3C)c12 | nt | -20.9% | nt | nt | nt | ?
c1ccn2cc(-c3ccc4c(c3)OCCO4)nc2c1 | ? | -82.1% | i | nt | ? | -0.1%
Cc1nn2c(NCc3ccccn3)cc(C(C)(C)C)nc2c1-c1ccccc1 | 1.5% | -57.4% | ? | -29.1% | -1.0% | ?
CCN(CC)CCNC(=O)c1ccc(NC(=O)c2cn(-c3ccc(F)cc3)nc2-c2cccc(OC)c2)cc1 | 23.1µM* | i | 28.2µM* | ? | 20.6µM* | ?
Cc1ccc2c(c1)C(=O)C(=O)N2Cc1ccc(Br)cc1 | ? | -30.6% | ? | -36.4% | 23.1µM* | ?
COc1cc(/C=N/NC(=O)C2COc3ccccc3O2)ccc1O (stereo not drawn) | -2.6% | -10.5% | i | 11.0% | -1.1% | -1.2%
N#Cc1c(Nc2ccccc2C(F)(F)F)s[nH]c1=O | -24.8% | -52.8% | i | -9.3% | ? | 20µM*
CCc1sc(C(=O)Nc2nc(-c3ccccn3)cs2)cc1C | -21.9% | -2.2% | i | 25.1µM* | ? | -15.5%
COc1ccc(Nc2nc(-c3cccs3)nc3ccccc23)cc1S(=O)(=O)N1CCOCC1 | 16.4µM* | -36.8% | i | -3.6% | ? | ?
Cc1cccc(N2CCN(S(=O)(=O)c3ccc4c(c3)NC(=O)C(C)S4)CC2)c1C (stereo not drawn) | ? | 0.1% | i | -24.5% | ? | 15.8µM*
CC1=C(C#N)C(C)(C)C(C#N)=C(C)N1 | -3.8% | 1.12µM* | i | nt | -0.2% | -0.6%
Nc1nc2ncccc2cc1C(=O)NCCc1cccs1 | -13.5% | nt | i | 16.9% | 14.6µM* | nt
CCOc1ccc(CCN2C(=O)C(=O)N([C@@H](Cc3ccccc3)CN3CCC[C@H]3CN3C(=O)C(=O)NC[C@@H]3Cc3ccccc3)C[C@@H]2Cc2ccccc2)cc1 | ? | nt | 28.2µM* | ? | ? | nt
O=C([C@@H]1C[C@@H](Sc2nc3ccccc3[nH]2)CN1CC1CCCCC1)N1CCOCC1 | nt | nt | i | nt | nt | nt
Cc1ccc(NC2(c3ccccc3)C(=O)c3ccccc3C2=O)cc1F | nt | 0.9% | i | 5.6% | nt | 18.6%
Cc1cccc(Cn2cnc3c(nnn3Cc3ccccc3F)c2=O)c1 | -0.6% | 8.8% | i | 12.6% | -26.1% | -11.9%
COC(=O)[C@@H]1[C@H]2C[C@@H]3c4[nH]c5ccccc5c4CCN3C[C@@H]2CC[C@@H]1O | nt | nt | nt | 11.3% | nt | nt
CCCN(CCC)S(=O)(=O)c1ccc(C(=O)N2CCn3c4c(c5cc(C)ccc53)CCCC42)cc1 (stereo not drawn) | nt | -5.8% | i | 4.3% | nt | -0.1%
OC(c1ccccc1)(c1ccccc1)C1CCN(CCCOc2ccc(F)cc2)CC1 | 20.6µM* | nt | ? | ? | 23.1µM* | nt
CCC1CCc2c(c3ccccc3[nH]c2=O)O1 (stereo not drawn) | 1.4% | -0.6% | i | 0.0% | -5.0% | 3.3%
CSc1nc(N(C)NC(=O)c2ccc(Cl)cc2)c2ccccc2n1 | 0.731µM* | -17.5% | ? | -12.3% | ? | ?
O=c1[nH]c(CN2CCN(c3ccc(O)cc3)CC2)nc2scc(-c3ccc(Cl)cc3)c12 | ? | 1.4% | i | nt | 20.6µM* | ?
C=COC(=O)NC1CCc2cc(OC)c(OC)c(OC)c2-c2ccc(SC)c(=O)cc21 (stereo not drawn) | 0.184µM* | -33.4% | ? | -3.0% | ? | ?
CN(CCCNC(=O)CSc1cc(=O)n(C)c2cc(Cl)ccc12)Cc1ccccc1 | ? | -42.0% | ? | -28.1% | 20.6µM* | ?
O=C1NC(O)CCN1[C@@H]1O[C@H](CO)[C@H](O)[C@H]1O (stereo partly drawn) | nt | nt | nt | -0.1% | nt | nt
SMILES | HT1080NT lethal | HepG2 tox | S2 tox | ATXN2 expr inh | HT1080 IDH1KD tx | TGFb inhibitor
O=C(CSc1c2c(nc3cc(Cl)ccc13)CCCC2)NCc1ccccc1Cl | nt | -28.3% | nt | nt | nt | ?
COc1cc(=O)n2c(c1C(=O)N(C)Cc1nonc1C)CCN(Cc1cccc(Cl)c1)CC2 | nt | nt | i | nt | nt | nt
COc1ccc2c(c1)CC/C(=C\Nc1ccc3c(c1)OCO3)C2=O | ? | -32.6% | i | 44.8% | 4.7%[9.24 µM] | 0.7%
Cc1cc2cc(C(c3nnnn3C3CCCC3)N(Cc3cccnc3)Cc3ccco3)c(=O)[nH]c2cc1C (stereo not drawn) | ? | 3.2% | i | -12.5% | 10µM* | ?
COc1c(C=O)c2c(c(OC)c1OC)-c1ccc(OC)c(=O)cc1C(NC(C)=O)CC2 (stereo not drawn) | 0.0052µM* | -6.0% | i | -5.4% | ? | ?
N#C/C(=C\c1ccc(C#N)cc1)C(=O)c1ccccc1 | -0.6% | -31.5% | i | nt | -7.5% | -28.9%
Cc1cccc2cc3c(nc12)SC(=NCC1CCCO1)N(Cc1ccco1)C3 (stereo not drawn) | 5.8µM* | -82.6% | i | -19.0% | 10.3µM* | ?
Nc1nn(-c2ccccc2)c(N)c1N=Nc1cccc(F)c1 | 16.4µM* | -4.0% | ? | 54.0% | 5.8µM* | ?
Cc1ccc(Cc2nc3ccccc3nc2SCC(=O)N2CCCCC2)cc1 | nt | -33.6% | nt | nt | nt | 0.0%
Cc1cc(NCCCn2ccnc2)n2ncc(-c3ccc(Cl)cc3)c2n1 | 11.2µM* | -50.8% | ? | 20.3% | 11.2µM* | ?
CCOC(=O)c1[nH]c(C)c(C(=O)Nc2ccc(C)c(Cl)c2)c1C | 0.2%[9.24 µM] | -31.5% | ? | -0.5% | 12.6µM* | 4.7%
CCCCc1ccc(NC2=NCC(=O)N2CCc2ccccc2)cc1 | ? | -13.1% | i | -19.1% | 25.9µM* | ?
Cc1cc(C(=O)CN2C(=O)c3ccccc3S2(=O)=O)c(C)n1CC1CCCO1 (stereo not drawn) | 10.6% | -1.7% | ? | 0.501µM* | 8.3% | -8.4%
CCCSc1cc(NCCOC(=O)CCC)c([N+](=O)[O-])c2nonc12 | -2.2% | -9.3% | ? | -19.3% | ? | ?
Oc1ccc(Br)cc1C1C=C(c2ccc3c(c2)OCO3)NC(c2c(F)cccc2Cl)N1 (stereo not drawn) | nt | -89.4% | nt | nt | nt | ?
CN(C1CCCCC1)S(=O)(=O)c1ccc(F)c(C(=O)Nc2ccc(C(F)(F)F)cc2)c1 | nt | -16.2% | ? | 0.0% | nt | ?

Source: PubChem BioAssay
